The list is not random: actives were taken first. Their share in the collection is about 27%.
CYP2C19 act – human CYP2C19 activators, primary screen, biochemical, luminescence; recombinant CYP2C19, luciferin-H EGE luminescence; stronger effect = higher value; 0 = fully inhibited enzyme, 1 = untreated enzyme; activation factor at 5 µM; 96,000 tested, under 10 active; AID 1025, 2008;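 active = activation factor of at least 2 at 5 µM in the primary screen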
CYP2C9 inhib – blockers of cytochrome P450 2C9 activity – biochemical, luminescence, ADME assay, primary screen; P11712; CYP2C9 Supersomes, luciferin-H conversion; inhibition, % at 5 µM; actives 20% (n = 96,000); AID 777, 2007;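 active = blocking of liver enzyme CYP2C9 beyond about 50% at 5 µM, limit read from the data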
Target sequence (P11712 whole entry, looked up): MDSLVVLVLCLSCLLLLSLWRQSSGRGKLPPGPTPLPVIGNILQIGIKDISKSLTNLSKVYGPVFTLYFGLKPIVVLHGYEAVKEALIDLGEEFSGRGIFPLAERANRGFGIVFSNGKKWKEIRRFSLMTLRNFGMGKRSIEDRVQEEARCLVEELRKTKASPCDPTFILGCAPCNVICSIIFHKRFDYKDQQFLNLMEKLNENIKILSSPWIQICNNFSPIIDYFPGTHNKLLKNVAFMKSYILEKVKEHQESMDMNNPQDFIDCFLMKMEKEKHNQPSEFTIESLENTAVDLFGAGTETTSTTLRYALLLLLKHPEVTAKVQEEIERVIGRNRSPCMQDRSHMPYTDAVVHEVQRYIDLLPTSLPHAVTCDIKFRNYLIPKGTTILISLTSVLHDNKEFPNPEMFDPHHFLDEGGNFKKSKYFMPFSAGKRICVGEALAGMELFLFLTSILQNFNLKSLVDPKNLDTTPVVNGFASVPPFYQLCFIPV
CYP2C9 activ – human CYP2C9 activators, primary screen, biochemical, luminescence. AID 1024, 2008. activation factor at 5 µM. recombinant CYP2C9, luciferin-H conversion; stronger effect = higher value; factor 1 = untreated enzyme, 0 = blocked. actives 1.4% (n = 96,000). Cytochrome P450 2C9 (Homo sapiens), P11712;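 active = activation factor of 2 or more for CYP2C9 at a 5 µM dose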
sEH activator – soluble epoxide hydrolase activators, primary screen, biochemical, human sEH | purified human sEH enzymatic activity, activator screen | activation, % at 2 µM | actives 0.04% (n = 91,000) | AID 717, 2007; in the data active = activation above about 37%
CYP2C19 inhib – blockers of cytochrome P450 2C19 activity – biochemical, luminescence, ADME assay, primary screen; P33261; CYP2C19 Supersomes, luciferin-H EGE luminescence, 30 min; inhibition, % at 5 µM; actives 21% (n = 96,000);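 active = CYP2C19 inhibition above a set limit at 5 µM in the primary screen, cut at about 50% in these data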
sEH inh – soluble epoxide hydrolase inhibitors, primary screen, biochemical, human sEH; Bifunctional epoxide hydrolase 2 (Homo sapiens), P34913; recombinant human sEH enzymatic activity assay; inhibition, % at 2 µM; actives 0.34% (n = 91,000); AID 707, 2007; in the data active = inhibition above about 80%
Each line names hits and unclear results; the compound was inactive in the other large screens.

O=C(O)c1cc2cccc(S(=O)(=O)N3CCOCC3)c2cc1O	none
O=C(NCCc1ccc(Cl)cc1)C1CCCN(S(=O)(=O)c2cnc[nH]2)C1 (stereo unspecified)	CYP2C9 inhib 86, CYP2C19 inhib 92 (no result: sEH activator, sEH inh)
O=C(O)c1cccc(NC(=S)NC(=O)C(c2ccccc2)c2ccccc2)c1	CYP2C9 inhib 81.6
COC(=O)c1cn(CC(=O)N2CCCCCC2)c2ccccc12	CYP2C19 inhib 92.2
Nc1nnc(SCc2ccccc2)n1-c1ccccc1	none (no result: CYP2C19 act, CYP2C9 inhib, CYP2C9 activ, CYP2C19 inhib)
O=C(CN1C(=O)CCS(=O)(=O)c2ccccc21)NCc1ccccc1	none (no result: CYP2C19 act, CYP2C9 inhib, CYP2C9 activ, CYP2C19 inhib)
CS(=O)(=O)N(CC(=O)O)c1ccc2c(c1)OCO2	none
CC(=O)NC12CC3CC(C1)CC(C(=O)OCC(=O)Nc1ncc(Cl)cc1Cl)(C3)C2	none (no result: CYP2C19 act, CYP2C9 inhib, CYP2C9 activ, CYP2C19 inhib)
COc1ccc(Cl)cc1NC(=O)CN(C)C1CCCCC1	CYP2C9 activ 2.3, CYP2C19 inhib 86
CCCCNC(=O)Cn1c(=O)oc2cc(S(=O)(=O)N3CC(C)CC(C)C3)ccc21 (stereo unspecified)	CYP2C9 inhib 57
CC(=O)OC(C(=O)Nc1ccccc1C)C(OC(C)=O)C(OC(C)=O)C(OC(C)=O)C(=O)Nc1ccccc1C (stereo unspecified)	none (no result: CYP2C19 act, CYP2C9 inhib, CYP2C9 activ, CYP2C19 inhib)
O=C(c1ccc(Br)o1)N1CCN(C/C=C/c2ccccc2)CC1	CYP2C9 inhib 62.9, CYP2C19 inhib 64.6
COc1cc(C#CC#CCN2CCCCC2)ccc1O	none
Cc1nc(C)c(-c2csc(NCc3ccccc3)n2)s1	CYP2C19 inhib 83 (no result: sEH activator, sEH inh)
O=C(Nc1nccs1)c1cn(-c2ccccc2)nc1-c1ccccc1	CYP2C9 inhib 62
Cc1ccc2nsnc2c1S(=O)(=O)N1CCCC1	none
Cc1ccc(S(=O)(=O)N2CCN(C)CC2)cc1[N+](=O)[O-]	none
CC(C)Cn1c(CNC(=O)c2ccccc2)nc2ccccc21	CYP2C19 inhib 72
Cn1c(=O)c2c(nc(SCCN3CCOCC3)n2Cc2cccc3ccccc23)n(C)c1=O	none
O=C(Oc1cccc(NC(=O)c2ccccc2Cl)c1)c1ccc([N+](=O)[O-])cc1	none
OC(CN1CCN(c2ccccc2)CC1)Cn1c2ccccc2c2ccccc21 (stereo unspecified)	none
CC1=NN(c2ccc(C)c(C)c2)C(=O)C1C(c1cccc(O)c1)C1C(=O)N(c2ccc(C)c(C)c2)N=C1C (stereo unspecified)	CYP2C9 inhib 60.6
COc1cccc(N(CC(=O)Nc2ccccc2C)S(C)(=O)=O)c1	CYP2C19 inhib 63
O=C(C1COc2ccccc2O1)N1CCN(Cc2ccc3c(c2)OCO3)CC1 (stereo unspecified)	none (no result: sEH activator, sEH inh)
CCC(C)Cn1c(C(C)O)nc2ccccc21 (stereo unspecified)	none
Nn1c(-c2cccs2)nc2sc3c(c2c1=O)CCCC3	CYP2C9 inhib 100, CYP2C19 inhib 81
CCOC(=O)C1CCN(Cc2cccc(OC)c2)CC1	CYP2C19 inhib 77
N#Cc1ccc(-c2cccnc2)nc1SCC(=O)Nc1sc2c(c1C#N)CCC2	none (no result: sEH activator, sEH inh)
COc1nc(C)nc2c1ccc1ccccc12	none (no result: CYP2C19 act, CYP2C9 inhib, CYP2C9 activ, CYP2C19 inhib)
O=S(=O)(Nc1ccc(N2CCOCC2)nn1)c1ccccc1	none (no result: sEH activator, sEH inh)
C#CCSc1nnc(-c2c[nH]c3ccccc23)n1C	none (no result: sEH activator, sEH inh)
COc1ccc(Cl)cc1S(=O)(=O)N1CCN=C1C	CYP2C19 inhib 90 (no result: sEH activator, sEH inh)
COc1cc([N+](=O)[O-])ccc1NC(=O)CN(C)C	none
CCOC(=O)CN(C#N)c1nc(C)cc(C)n1	none
CCCCN1CC(O)=C(c2nc3ccccc3s2)C1=N	CYP2C9 inhib 64 (no result: sEH activator, sEH inh)
COc1cccc(CNC(=O)C2(C)Oc3ccccc3NC2=O)c1 (stereo unspecified)	CYP2C9 inhib 92, CYP2C19 inhib 72
COc1cc(C2C3C(=O)N(c4ccccc4)C(=O)C3ON2c2ccccc2)cc(OC)c1OC (stereo unspecified)	CYP2C19 inhib 50
CC(C)(C)C(=O)CC1(O)C(=O)N(Cc2ccc(Cl)cc2)c2ccccc21 (stereo unspecified)	none
CC(NC(=O)C1CCN(c2nnc(-n3cccc3)s2)CC1)C12CC3CC(CC(C3)C1)C2 (stereo unspecified)	none
O=C(Nc1ccc(N2CCN(C(=O)c3ccc(Cl)cc3)CC2)cc1)c1cc2ccccc2o1	none
Cc1cc(S(=O)(=O)N2CCN(c3ccc(F)cc3)CC2)c(C)s1	none
CNC(=O)c1ccc(-c2sc3nc(N4CCOCC4)c4c(c3c2N)CCCC4)o1	CYP2C9 inhib 94, CYP2C19 inhib 92
Cc1ccccc1NS(=O)(=O)c1cccc(-c2nnc(-c3ccccc3)o2)c1	none
C=CCN(C(=O)CNC(=O)c1ccco1)C(C(=O)NC1CCCCC1)c1ccccc1 (stereo unspecified)	CYP2C9 inhib 70.4, CYP2C19 inhib 83.4
CCOC(=O)N1CCC(N2C(=O)c3ccccc3C2Nc2ccccc2)CC1 (stereo unspecified)	CYP2C9 inhib 80, CYP2C19 inhib 65
CCCCNC(=O)Nc1cc(C(=O)OC)ccc1Cl	none
Cc1n[nH]c(C)c1CCc1nc2c3ccccc3nc(SCC(=O)Nc3ccccc3F)n2n1	CYP2C9 inhib 95, CYP2C19 inhib 64
CCNc1nc2c(c(=O)n(Cc3ccccc3)c(=O)n2C)n1Cc1ccccc1	CYP2C9 inhib 90, CYP2C19 inhib 84
CC(Oc1ccccc1)C(=O)Nc1cccc(-c2nc3ccccc3[nH]2)c1 (stereo unspecified)	CYP2C9 inhib 98, CYP2C19 inhib 79
CC1CCN(S(=O)(=O)c2ccc3ccccc3c2)CC1	CYP2C9 activ 2.7, CYP2C19 inhib 83.3
O=C(Cc1coc(-c2ccc(F)cc2)n1)N1CCOCC1	CYP2C9 inhib 52, CYP2C19 inhib 50 (no result: sEH activator, sEH inh)
Cc1ccc(NC(=O)CC2S/C(=N/c3nccs3)N(C)C2=O)cc1C (stereo unspecified)	CYP2C9 inhib 79, CYP2C19 inhib 86
CC(C)OP(=O)(OC(C)C)C(NC(=O)c1cccc([N+](=O)[O-])c1)C(N)=O (stereo unspecified)	none
Cc1cc(C)c(S(=O)(=O)N2CCCCC2)c(C)c1N(C)S(=O)(=O)c1ccccc1	CYP2C9 inhib 59.4
O=C(NC(=S)NCCN1CCOCC1)c1ccccc1Cl	CYP2C19 inhib 54
O=C(c1cc(Cl)cc(Cl)c1)N1CCOCC1	none
CCCn1c(SCC(=O)Nc2ccccc2N2CCCCC2)nc2c1c(=O)n(C)c(=O)n2C	CYP2C9 inhib 98, CYP2C19 inhib 79
CN1C(=O)C2ON(c3ccccc3)C(c3cccs3)C2C1=O (stereo unspecified)	CYP2C19 inhib 59
O=C(NC(=S)N1CCCc2ccccc21)c1ccccc1	CYP2C19 inhib 51
CCOC(=O)Cn1nnnc1CN(CCc1ccccc1)Cc1cc2cc(CC)ccc2[nH]c1=O	CYP2C9 inhib 72
N=c1ncn(CC(O)CO)c2nc(N3CCOCC3)[nH]c12 (stereo unspecified)	none
Cc1ccc(C(=O)CCNc2cccc(Br)c2)o1	CYP2C19 inhib 62
COC(=O)c1ccc(CN(c2ccccn2)S(=O)(=O)c2ccccc2)cc1	CYP2C19 inhib 70
